This note sets out measurements from the supplement of paper PMC10849652.

About 8,800 targets were measured; listed, in parts, are those with a hit and a random draw of the rest. About 0.5% of all pairs of compound and target were hits. Unmarked numbers belong to inactive results.

Chain of UniProt O15027 (O15027 whole entry, looked up): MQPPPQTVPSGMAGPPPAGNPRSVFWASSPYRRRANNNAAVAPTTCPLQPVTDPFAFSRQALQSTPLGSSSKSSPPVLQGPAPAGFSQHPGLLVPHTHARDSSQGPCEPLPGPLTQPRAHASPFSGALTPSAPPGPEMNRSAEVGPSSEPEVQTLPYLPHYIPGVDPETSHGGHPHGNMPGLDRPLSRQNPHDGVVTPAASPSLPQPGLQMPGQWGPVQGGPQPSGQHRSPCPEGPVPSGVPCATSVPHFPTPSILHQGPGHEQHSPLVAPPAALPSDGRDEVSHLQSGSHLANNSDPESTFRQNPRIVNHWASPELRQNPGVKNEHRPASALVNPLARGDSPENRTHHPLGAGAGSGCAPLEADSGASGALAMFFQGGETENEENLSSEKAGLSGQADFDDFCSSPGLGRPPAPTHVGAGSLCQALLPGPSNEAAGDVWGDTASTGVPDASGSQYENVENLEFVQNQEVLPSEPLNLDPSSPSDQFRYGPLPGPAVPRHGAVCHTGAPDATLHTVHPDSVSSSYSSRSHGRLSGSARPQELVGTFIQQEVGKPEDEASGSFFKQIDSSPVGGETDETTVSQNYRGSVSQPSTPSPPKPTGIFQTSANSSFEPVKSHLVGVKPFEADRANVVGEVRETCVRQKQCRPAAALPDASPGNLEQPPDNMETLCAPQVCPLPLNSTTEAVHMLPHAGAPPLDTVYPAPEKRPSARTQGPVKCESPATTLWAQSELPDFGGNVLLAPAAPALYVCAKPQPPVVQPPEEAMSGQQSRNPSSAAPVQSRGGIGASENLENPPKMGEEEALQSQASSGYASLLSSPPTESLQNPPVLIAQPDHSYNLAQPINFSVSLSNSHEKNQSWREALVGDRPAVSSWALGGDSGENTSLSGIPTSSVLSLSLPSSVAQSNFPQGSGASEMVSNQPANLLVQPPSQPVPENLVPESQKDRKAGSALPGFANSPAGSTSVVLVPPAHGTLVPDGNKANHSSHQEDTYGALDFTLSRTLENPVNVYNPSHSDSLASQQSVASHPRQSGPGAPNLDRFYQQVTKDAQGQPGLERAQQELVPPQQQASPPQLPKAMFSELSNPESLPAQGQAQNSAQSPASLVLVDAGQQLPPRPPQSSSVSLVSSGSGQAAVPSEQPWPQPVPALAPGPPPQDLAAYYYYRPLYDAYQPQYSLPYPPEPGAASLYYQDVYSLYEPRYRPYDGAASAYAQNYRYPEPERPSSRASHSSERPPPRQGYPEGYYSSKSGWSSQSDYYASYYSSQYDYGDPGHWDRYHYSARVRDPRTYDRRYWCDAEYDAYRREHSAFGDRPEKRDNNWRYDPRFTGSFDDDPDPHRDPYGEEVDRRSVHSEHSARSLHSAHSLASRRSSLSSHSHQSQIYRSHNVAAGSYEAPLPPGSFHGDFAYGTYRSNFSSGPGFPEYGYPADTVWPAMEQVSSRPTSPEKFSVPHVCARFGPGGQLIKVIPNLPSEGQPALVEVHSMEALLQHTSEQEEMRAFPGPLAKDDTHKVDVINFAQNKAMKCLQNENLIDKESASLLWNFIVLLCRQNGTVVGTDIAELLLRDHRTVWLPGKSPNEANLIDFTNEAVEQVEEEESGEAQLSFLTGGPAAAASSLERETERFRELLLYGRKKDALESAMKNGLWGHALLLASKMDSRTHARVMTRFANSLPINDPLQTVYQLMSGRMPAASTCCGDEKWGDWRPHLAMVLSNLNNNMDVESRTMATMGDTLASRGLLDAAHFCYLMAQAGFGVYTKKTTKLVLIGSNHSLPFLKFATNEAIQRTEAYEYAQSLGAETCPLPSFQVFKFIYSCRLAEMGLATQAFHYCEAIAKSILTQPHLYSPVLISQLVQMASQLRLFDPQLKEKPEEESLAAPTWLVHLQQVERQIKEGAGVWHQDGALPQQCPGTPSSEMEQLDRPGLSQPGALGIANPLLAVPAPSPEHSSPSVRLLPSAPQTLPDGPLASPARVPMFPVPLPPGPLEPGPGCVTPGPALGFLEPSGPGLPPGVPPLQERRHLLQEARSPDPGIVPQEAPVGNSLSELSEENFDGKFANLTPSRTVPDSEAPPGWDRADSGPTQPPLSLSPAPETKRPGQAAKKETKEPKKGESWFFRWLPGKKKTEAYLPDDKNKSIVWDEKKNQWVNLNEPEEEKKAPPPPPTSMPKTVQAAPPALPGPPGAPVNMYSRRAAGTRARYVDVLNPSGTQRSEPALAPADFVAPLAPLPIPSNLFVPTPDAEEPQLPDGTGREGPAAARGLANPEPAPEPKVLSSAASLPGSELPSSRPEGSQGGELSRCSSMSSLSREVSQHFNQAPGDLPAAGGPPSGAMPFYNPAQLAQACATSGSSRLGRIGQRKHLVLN
Chain of UniProt P51812 (P51812 whole entry, looked up): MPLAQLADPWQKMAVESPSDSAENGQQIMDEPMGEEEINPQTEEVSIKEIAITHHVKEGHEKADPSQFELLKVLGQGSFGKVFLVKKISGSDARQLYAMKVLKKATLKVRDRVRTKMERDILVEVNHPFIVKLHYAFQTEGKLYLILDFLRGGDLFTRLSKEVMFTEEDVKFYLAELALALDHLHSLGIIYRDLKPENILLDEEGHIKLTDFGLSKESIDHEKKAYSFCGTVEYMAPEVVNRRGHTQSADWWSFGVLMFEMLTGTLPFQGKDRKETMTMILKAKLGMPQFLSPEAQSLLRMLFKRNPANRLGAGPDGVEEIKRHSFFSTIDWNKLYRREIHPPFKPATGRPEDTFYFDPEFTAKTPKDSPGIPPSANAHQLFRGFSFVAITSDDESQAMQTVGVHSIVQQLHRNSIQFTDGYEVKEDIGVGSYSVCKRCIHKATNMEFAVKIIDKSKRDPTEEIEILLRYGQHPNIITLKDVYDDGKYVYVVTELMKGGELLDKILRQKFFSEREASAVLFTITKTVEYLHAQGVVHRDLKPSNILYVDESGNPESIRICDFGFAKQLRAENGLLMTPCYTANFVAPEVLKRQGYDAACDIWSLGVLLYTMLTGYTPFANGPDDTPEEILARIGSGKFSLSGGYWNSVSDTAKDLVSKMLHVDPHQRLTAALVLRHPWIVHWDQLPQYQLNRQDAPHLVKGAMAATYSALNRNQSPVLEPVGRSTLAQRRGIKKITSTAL
Chain of UniProt Q8TC12 (Q8TC12 whole entry, looked up): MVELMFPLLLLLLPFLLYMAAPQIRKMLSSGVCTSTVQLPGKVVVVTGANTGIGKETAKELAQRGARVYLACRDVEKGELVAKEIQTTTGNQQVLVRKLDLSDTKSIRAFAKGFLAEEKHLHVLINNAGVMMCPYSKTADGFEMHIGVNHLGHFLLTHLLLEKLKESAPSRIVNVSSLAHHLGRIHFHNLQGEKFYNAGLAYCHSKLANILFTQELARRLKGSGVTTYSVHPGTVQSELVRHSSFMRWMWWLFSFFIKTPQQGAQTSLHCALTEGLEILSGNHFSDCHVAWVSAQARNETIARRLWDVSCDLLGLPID
Chain of UniProt Q96LT9 (Q96LT9 whole entry, looked up): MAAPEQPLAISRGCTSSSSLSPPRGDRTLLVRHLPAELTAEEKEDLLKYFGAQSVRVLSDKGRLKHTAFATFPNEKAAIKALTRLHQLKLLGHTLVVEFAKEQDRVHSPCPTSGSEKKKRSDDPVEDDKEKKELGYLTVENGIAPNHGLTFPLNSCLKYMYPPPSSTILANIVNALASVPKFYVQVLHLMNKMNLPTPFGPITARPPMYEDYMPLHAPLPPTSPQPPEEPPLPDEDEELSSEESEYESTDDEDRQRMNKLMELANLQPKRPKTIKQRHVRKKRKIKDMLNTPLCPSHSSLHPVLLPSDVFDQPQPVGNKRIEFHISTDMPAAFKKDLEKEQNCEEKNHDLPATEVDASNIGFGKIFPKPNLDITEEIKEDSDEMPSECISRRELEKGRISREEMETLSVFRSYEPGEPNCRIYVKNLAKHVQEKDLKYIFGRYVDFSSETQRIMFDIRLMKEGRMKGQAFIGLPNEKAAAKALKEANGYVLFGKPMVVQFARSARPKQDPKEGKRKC
Chain of UniProt P19793 (P19793 whole entry, looked up): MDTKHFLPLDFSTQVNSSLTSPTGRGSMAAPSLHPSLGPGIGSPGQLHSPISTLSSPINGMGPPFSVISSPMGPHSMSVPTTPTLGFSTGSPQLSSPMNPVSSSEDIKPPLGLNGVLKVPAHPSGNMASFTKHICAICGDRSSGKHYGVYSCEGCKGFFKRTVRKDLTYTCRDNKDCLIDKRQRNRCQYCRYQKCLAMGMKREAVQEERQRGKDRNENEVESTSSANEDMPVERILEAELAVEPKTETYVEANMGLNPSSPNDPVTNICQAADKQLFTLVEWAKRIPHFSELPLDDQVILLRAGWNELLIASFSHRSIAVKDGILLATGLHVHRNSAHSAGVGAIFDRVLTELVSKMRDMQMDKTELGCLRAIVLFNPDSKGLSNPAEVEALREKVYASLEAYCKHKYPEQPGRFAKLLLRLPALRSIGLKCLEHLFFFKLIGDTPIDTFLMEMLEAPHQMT
Chain of UniProt O75446 (O75446 whole entry, looked up): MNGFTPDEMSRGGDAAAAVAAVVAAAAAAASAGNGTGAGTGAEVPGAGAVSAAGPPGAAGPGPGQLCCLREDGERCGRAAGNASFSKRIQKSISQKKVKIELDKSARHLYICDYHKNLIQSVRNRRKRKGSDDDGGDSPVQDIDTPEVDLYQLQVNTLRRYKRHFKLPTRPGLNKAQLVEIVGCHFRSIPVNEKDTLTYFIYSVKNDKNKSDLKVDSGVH
Chain of UniProt Q99496 (Q99496 whole entry, looked up): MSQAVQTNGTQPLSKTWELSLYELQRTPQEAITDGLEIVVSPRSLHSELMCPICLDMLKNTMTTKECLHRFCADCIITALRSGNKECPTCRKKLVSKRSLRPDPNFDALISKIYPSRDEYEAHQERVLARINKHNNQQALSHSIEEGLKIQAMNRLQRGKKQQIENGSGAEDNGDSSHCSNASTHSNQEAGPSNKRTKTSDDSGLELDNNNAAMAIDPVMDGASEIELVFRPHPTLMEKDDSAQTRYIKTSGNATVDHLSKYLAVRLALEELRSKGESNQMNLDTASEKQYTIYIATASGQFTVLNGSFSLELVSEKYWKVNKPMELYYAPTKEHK
Chain of UniProt Q9Y6D0 (Q9Y6D0 whole entry, looked up): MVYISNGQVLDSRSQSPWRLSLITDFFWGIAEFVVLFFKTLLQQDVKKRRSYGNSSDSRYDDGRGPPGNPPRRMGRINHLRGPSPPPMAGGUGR

Compound in the first assay: CC1=C(C2=C(C=C1)C(=O)C3=CC=CC=C3N2CCCN)C
Description: log2 fold change, soluble protein after heating vs DMSO (PISA); higher = thermal stabilisation; K562 lysate, 10 uM; active = over 0.2 and 3.5 SD of the protein, either way, in both replicates (recomputed). In short, it runs like this:
(§1)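 Values give the log-two fold change in thermal stability against solvent controls, from duplicates. Crude K562 extract at 1 mg/mL protein, made by dounce homogenisation in PBS pH 7.4 with 1 mM MgCl2, was treated with 10 μM compound for 30 min. After 3 min heating across 48°C-58°C, aliquots were pooled, adjusted to 0.5% NP-40 at 4°C and centrifuged at 21,000xg for 90 min. The supernatant was measured by TMTpro 16plex LC-MS/MS with channel sums equalised.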
RXRA (UniProt P19793): the log2 fold change was 0.063.

On to SELENOK (UniProt Q9Y6D0), for which the log2 fold change is -0.164.

RDH11 (UniProt Q8TC12): the log2 fold change was -0.039.

RHOU (UniProt Q7L0Q8): the log2 fold change was 0.015.

For RYR1 (UniProt P21817), the log2 fold change is -0.014.

With RNF2 (UniProt Q99496), the log2 fold change was -0.081.

On to RAD54L (UniProt Q92698), for which the log2 fold change was 0.039.

Take SAP30 (UniProt O75446): the log2 fold change is -0.007.

Consider RPS6KA3 (UniProt P51812), for which the log2 fold change is -0.02.

Turning to RNPC3 (UniProt Q96LT9), the log2 fold change was -0.015.

On to SCNM1 (UniProt Q9BWG6), for which the log2 fold change was -0.189.

In the case of RMI2 (UniProt Q96E14), the log2 fold change was 0.021.

For the target SEC16A isoform 3 (UniProt O15027), the log2 fold change is -0.006.

As to RNF170 (UniProt Q96K19), the log2 fold change is -0.035.

In the case of SEMA4G isoform 2 (UniProt Q9NTN9), the log2 fold change was -0.021.

Turning to QSER1, A0A3B3IRW6, the log2 fold change was 0.037.

For S100A6 (UniProt P06703), the log2 fold change is 0.793 (active).

On to RALGAPB isoform 3 (UniProt Q86X10), for which the log2 fold change is -0.087.

Regarding SERAC1 (UniProt Q96JX3), the log2 fold change was -0.193.

Turning to RNF17 (UniProt Q9BXT8), the log2 fold change is 0.077.

For the target SATB2 (UniProt Q9UPW6), the log2 fold change is -0.023.

As to RPS6KA5 (UniProt O75582), the log2 fold change was -0.04.

For RAD17 (UniProt O75943), the log2 fold change was -0.029.

Compound in the next assay: CC1=C(C=C(C=C1)NC(=O)C2=CC(=CC=C2)C(C)(C)C#N)NC3=CC4=C(C=C3)N=CN(C4=O)C
Described as above. Put shortly:
as §1
For the target RXRA (UniProt P19793), the log2 fold change was -0.02.

Turning to RDH11 (UniProt Q8TC12), the log2 fold change is -0.037.

As to RHOU (UniProt Q7L0Q8), the log2 fold change is -0.003.

For RYR1 (UniProt P21817), the log2 fold change is 0.195.

With RNF2 (UniProt Q99496), the log2 fold change was -0.048.

As for SAP30 (UniProt O75446), the log2 fold change was 0.016.

As for RPS6KA3 (UniProt P51812), the log2 fold change was -0.061.

In the case of RNPC3 (UniProt Q96LT9), the log2 fold change is -0.028.

Regarding RUFY2 isoform 1 (UniProt Q8WXA3), the log2 fold change is -0.101.

ROBO2 isoform 3 (UniProt Q9HCK4): the log2 fold change was 0.022.

Consider RNF24 isoform 2 (UniProt Q9Y225), for which the log2 fold change is 0.092.

Take SCNM1 (UniProt Q9BWG6): the log2 fold change is 0.06.

Regarding RMI2 (UniProt Q96E14), the log2 fold change is 0.011.

Regarding RBM4 isoform 3 (UniProt Q9BWF3), the log2 fold change is -0.092.

Consider SEMA4G isoform 2 (UniProt Q9NTN9), for which the log2 fold change was -0.137.

Consider QSER1, A0A3B3IRW6, for which the log2 fold change was 0.009.

For S100A6 (UniProt P06703), the log2 fold change was 0.04.

With RNF17 (UniProt Q9BXT8), the log2 fold change was -0.196.

Take SATB2 (UniProt Q9UPW6): the log2 fold change is -0.027.

With RPS6KA5 (UniProt O75582), the log2 fold change is -0.441 (active).

Take RBM45 (UniProt Q8IUH3): the log2 fold change was 0.038.

With RAD17 (UniProt O75943), the log2 fold change was -0.041.

RLIM (UniProt Q9NVW2): the log2 fold change was 0.465.

Compound in another assay: CC1=C(C=C(C=C1)NC(=O)C2=CC(=CC=C2)N(C)C)NC(=O)C3=CC=C(C=C3)O
The description is as above. In short, it runs like this: as §1
Regarding RXRA (UniProt P19793), the log2 fold change was -0.036.

In the case of RDH11 (UniProt Q8TC12), the log2 fold change is -0.039.

Take SEC16A isoform 2 (UniProt O15027): the log2 fold change was 0.167.

RHOU (UniProt Q7L0Q8): the log2 fold change was 0.019.

On to RYR1 (UniProt P21817), for which the log2 fold change was -0.032.

Regarding RNF2 (UniProt Q99496), the log2 fold change was 0.024.

Consider RAD54L (UniProt Q92698), for which the log2 fold change is 0.054.

In the case of RPS6KA3 (UniProt P51812), the log2 fold change is 0.006.

RNPC3 (UniProt Q96LT9): the log2 fold change is 0.054.

Turning to RUFY2 isoform 1 (UniProt Q8WXA3), the log2 fold change was -0.033.

For ROBO2 isoform 3 (UniProt Q9HCK4), the log2 fold change was 0.177.

With SCNM1 (UniProt Q9BWG6), the log2 fold change was -0.069.

RMI2 (UniProt Q96E14): the log2 fold change is 0.039.

Turning to SEC16A isoform 3 (UniProt O15027), the log2 fold change was -0.023.

Turning to QSER1, A0A3B3IRW6, the log2 fold change was 0.087.

As for S100A6 (UniProt P06703), the log2 fold change is 0.199.

Turning to RNF17 (UniProt Q9BXT8), the log2 fold change is -0.044.

Consider SATB2 (UniProt Q9UPW6), for which the log2 fold change is 0.002.

On to RPS6KA5 (UniProt O75582), for which the log2 fold change was 0.004.

As for RAD17 (UniProt O75943), the log2 fold change is 0.049.

Compound in the next assay: CC1=CC=C(C=C1)SC2=C3C=C(SC3=CN=C2)C(=O)N
The description is as above. In short, it runs like this: as §1
In the case of RXRA (UniProt P19793), the log2 fold change is 0.

As for SELENOK (UniProt Q9Y6D0), the log2 fold change was 0.022.

Consider RDH11 (UniProt Q8TC12), for which the log2 fold change was -0.111.

RHOU (UniProt Q7L0Q8): the log2 fold change was 0.045.

Regarding RYR1 (UniProt P21817), the log2 fold change is 0.013.

For RAD54L (UniProt Q92698), the log2 fold change was 0.059.

As for SAP30 (UniProt O75446), the log2 fold change was 0.006.

Consider RPS6KA3 (UniProt P51812), for which the log2 fold change was -0.039.

As to RNPC3 (UniProt Q96LT9), the log2 fold change was -0.003.

For the target ROBO2 isoform 3 (UniProt Q9HCK4), the log2 fold change is -0.053.

With SCNM1 (UniProt Q9BWG6), the log2 fold change is -0.221.

RNF170 (UniProt Q96K19): the log2 fold change was -0.036.

Consider QSER1, A0A3B3IRW6, for which the log2 fold change is -0.087.

With S100A6 (UniProt P06703), the log2 fold change was 0.032.

As to RNF17 (UniProt Q9BXT8), the log2 fold change was -0.068.

Regarding SATB2 (UniProt Q9UPW6), the log2 fold change was 0.047.

With RPS6KA5 (UniProt O75582), the log2 fold change was 0.005.

RBM45 (UniProt Q8IUH3): the log2 fold change was 0.487 (active).

As for RNASEH2B, A0A1B0GUE7, the log2 fold change is 0.09.

On to RHBDD1 (UniProt Q8TEB9), for which the log2 fold change is 0.038.
